The full data set covers some 7,900 targets. This sample favours those with a hit. About 0.6% of all pairs of compound and target were hits. Values without a mark were called inactive.

Sequence of UniProt Q9H300 (Q9H300 whole entry, looked up): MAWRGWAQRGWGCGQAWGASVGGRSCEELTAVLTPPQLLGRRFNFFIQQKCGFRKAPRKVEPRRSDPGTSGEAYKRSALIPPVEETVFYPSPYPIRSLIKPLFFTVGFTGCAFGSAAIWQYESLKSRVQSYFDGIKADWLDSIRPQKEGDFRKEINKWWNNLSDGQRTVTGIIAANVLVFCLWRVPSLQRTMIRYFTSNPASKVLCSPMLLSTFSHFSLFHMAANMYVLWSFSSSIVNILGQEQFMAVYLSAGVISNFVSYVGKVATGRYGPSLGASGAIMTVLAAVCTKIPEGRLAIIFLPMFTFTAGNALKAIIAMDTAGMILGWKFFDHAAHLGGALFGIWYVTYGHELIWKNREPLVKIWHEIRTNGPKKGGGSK
Sequence of UniProt O15530 (O15530 whole entry, looked up): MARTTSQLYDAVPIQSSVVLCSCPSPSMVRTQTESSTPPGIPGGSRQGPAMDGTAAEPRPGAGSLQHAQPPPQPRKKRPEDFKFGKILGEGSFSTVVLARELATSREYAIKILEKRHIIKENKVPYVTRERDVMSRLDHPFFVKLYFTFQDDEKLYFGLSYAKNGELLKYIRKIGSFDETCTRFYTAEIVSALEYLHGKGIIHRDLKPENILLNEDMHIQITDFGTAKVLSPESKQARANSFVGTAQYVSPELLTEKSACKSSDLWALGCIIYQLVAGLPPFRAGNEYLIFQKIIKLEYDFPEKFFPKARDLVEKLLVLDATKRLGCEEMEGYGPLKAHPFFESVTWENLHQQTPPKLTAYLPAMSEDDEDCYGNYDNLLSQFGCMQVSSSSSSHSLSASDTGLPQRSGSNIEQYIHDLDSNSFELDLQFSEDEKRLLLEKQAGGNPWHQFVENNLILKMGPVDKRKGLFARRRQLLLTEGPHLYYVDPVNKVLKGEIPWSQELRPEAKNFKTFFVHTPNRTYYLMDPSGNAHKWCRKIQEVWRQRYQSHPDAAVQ
Sequence of UniProt P0CG38 (P0CG38 whole entry, looked up): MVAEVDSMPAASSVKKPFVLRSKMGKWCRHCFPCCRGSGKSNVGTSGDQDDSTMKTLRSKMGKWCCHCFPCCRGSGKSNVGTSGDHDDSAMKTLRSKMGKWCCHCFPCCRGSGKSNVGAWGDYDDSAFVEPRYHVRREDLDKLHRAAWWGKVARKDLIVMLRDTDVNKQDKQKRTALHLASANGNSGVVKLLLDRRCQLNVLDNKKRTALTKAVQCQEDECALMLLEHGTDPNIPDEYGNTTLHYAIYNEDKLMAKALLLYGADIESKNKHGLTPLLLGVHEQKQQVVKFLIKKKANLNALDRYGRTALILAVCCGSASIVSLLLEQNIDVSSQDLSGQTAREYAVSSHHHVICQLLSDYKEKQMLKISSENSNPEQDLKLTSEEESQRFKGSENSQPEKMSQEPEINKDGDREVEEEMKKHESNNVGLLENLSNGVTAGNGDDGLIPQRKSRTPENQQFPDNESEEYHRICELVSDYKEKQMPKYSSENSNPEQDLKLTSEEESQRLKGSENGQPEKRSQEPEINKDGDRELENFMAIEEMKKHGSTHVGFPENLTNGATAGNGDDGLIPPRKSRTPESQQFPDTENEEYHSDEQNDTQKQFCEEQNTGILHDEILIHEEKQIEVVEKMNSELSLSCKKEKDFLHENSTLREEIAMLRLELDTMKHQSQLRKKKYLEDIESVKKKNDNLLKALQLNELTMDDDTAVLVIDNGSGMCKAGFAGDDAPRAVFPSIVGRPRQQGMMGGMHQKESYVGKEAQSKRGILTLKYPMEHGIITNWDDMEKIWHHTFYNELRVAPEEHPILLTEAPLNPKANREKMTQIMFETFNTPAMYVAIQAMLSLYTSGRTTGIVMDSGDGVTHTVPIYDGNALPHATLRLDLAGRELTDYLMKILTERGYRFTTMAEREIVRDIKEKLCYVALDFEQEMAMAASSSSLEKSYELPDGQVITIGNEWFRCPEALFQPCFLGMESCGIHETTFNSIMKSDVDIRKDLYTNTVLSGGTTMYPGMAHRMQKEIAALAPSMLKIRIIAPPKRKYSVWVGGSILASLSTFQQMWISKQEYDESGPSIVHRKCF
Sequence of UniProt O60678 (O60678 whole entry, looked up): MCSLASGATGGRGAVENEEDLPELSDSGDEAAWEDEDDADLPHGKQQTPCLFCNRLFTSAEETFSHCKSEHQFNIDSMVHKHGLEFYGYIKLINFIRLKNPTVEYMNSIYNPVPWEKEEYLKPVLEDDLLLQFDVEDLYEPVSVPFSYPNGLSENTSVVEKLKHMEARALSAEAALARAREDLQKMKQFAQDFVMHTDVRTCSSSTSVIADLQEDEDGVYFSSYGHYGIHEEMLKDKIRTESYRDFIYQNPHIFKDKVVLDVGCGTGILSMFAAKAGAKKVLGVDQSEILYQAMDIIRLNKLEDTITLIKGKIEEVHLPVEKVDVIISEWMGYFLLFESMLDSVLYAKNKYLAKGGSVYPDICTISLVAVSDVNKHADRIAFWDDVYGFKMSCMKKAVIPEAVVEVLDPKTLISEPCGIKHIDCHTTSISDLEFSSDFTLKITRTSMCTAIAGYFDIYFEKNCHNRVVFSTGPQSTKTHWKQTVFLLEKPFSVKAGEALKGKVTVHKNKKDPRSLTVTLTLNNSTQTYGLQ
Sequence of UniProt Q9NP80 (Q9NP80 whole entry, looked up): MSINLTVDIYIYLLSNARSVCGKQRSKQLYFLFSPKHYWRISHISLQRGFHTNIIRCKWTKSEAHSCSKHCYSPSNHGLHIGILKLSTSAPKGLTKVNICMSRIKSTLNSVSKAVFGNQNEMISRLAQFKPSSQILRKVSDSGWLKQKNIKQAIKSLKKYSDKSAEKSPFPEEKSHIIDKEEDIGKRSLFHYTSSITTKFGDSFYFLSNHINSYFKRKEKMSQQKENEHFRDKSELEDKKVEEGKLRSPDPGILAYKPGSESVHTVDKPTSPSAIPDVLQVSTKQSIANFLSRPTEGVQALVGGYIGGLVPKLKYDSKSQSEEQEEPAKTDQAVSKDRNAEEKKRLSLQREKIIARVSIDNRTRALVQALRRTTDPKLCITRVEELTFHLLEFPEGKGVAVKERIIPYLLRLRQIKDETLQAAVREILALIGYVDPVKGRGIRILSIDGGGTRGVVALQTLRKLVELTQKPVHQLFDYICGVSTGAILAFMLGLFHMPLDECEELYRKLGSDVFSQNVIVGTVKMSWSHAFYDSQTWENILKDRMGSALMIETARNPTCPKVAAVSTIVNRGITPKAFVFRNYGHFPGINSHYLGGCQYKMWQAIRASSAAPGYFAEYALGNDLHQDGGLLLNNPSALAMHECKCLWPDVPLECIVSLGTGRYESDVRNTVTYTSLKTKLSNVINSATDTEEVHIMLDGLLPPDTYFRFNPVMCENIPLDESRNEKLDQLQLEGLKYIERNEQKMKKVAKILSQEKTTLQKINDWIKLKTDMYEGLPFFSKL
Sequence of UniProt O43395 (O43395 whole entry, looked up): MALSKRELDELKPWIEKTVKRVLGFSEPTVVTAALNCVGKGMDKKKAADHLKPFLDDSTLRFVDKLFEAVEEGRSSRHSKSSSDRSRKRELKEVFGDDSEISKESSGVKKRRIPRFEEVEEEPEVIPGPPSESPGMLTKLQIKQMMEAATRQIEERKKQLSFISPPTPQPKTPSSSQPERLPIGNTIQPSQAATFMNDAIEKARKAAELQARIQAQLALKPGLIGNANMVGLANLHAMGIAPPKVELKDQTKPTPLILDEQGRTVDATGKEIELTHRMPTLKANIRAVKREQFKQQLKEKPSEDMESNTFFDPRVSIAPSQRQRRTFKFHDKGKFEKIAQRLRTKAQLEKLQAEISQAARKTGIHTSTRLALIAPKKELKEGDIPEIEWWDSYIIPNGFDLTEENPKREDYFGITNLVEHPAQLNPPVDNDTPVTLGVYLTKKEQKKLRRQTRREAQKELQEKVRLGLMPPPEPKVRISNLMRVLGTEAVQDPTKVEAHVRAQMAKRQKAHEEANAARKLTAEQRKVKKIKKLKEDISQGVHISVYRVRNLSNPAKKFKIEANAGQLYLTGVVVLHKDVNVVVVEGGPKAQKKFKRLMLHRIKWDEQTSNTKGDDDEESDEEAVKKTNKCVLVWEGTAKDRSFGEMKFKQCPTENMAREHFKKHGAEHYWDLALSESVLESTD
Sequence of UniProt Q15257 (Q15257 whole entry, looked up): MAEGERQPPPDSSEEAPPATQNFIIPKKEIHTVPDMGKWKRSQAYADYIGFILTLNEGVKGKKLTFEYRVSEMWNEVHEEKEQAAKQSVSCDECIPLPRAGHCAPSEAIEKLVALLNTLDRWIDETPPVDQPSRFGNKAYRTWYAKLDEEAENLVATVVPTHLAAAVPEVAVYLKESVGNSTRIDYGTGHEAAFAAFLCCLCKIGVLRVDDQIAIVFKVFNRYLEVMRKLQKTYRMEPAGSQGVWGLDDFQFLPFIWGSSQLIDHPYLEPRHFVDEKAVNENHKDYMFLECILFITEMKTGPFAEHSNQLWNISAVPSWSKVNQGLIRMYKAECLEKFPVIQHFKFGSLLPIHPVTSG
Sequence of UniProt P25788 (P25788 whole entry, looked up): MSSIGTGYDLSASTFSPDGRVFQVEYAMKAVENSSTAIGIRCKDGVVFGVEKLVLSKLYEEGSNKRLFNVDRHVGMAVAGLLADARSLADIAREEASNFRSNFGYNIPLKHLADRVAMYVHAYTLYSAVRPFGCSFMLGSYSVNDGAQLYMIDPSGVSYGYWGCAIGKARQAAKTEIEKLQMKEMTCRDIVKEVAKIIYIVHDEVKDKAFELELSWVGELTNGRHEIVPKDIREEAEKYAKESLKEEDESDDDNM
Sequence of UniProt Q9Y244 (Q9Y244 whole entry, looked up): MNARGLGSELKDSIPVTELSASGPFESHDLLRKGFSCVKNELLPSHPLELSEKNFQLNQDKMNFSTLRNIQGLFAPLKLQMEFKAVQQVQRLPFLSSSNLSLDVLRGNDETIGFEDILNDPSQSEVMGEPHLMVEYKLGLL
Sequence of UniProt Q9Y2Y1 (Q9Y2Y1 whole entry, looked up): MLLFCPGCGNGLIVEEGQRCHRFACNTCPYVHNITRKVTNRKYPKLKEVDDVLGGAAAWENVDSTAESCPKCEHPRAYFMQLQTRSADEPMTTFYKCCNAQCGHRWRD

Compound in one experiment: CN1CC[C@H](c2c(O)cc(O)c3c(=O)cc(-c4ccccc4Cl)oc23)[C@H](O)C1 [alvocidib]
The experiment can be described thus: log2 fold change, soluble protein after heating vs DMSO (PISA); higher = thermal stabilisation; K562 cells, 10 uM, 30 min; active = over 0.2 and 3.5 SD of the protein, either way, in both replicates (recomputed). An outline of the steps: (§1)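 For each measurement, 10 μM compound was applied for 30 min to K562 cells at 2×10^6 cells/mL. Aliquots were heated for 3 min across 48°C-58°C, pooled, and extracted in PBS with 0.5% NP-40 at 4°C; the supernatant after 21,000xg for 90 min was soluble protein. This was quantified by TMTpro 16plex LC-MS/MS with channel sums equalised, and thermal stability was reported relative to control samples from duplicates, on a log2 fold-change scale.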
On to POTEI (UniProt P0CG38), for which the log2 fold change was -0.038.
POLR1A (UniProt O95602): the log2 fold change is -0.06.
As to POMP (UniProt Q9Y244), the log2 fold change was 0.046.
Same read-out and setting: the figure for PPP2R5E (UniProt Q16537) is -0.069; for PSMA3 (UniProt P25788) it is -0.043; for PRPF3 (UniProt O43395) it is 0.24.
Still for that read-out and setting: then PNPLA8 (UniProt Q9NP80), with 0.037; and PRMT3 (UniProt O60678), with 0; and PRIM2 (UniProt P49643), with -0.132.
Turning to PFAS (UniProt O15067), the log2 fold change was -0.066.
The same measure, in the same setting: then PARL (UniProt Q9H300), with 0.026.
As to PDPK1 (UniProt O15530), the log2 fold change was -0.075.
The same measure, in the same setting: then PTPA (UniProt Q15257), with -0.06.

Compound in another experiment: CN1CCc2c(c3ccccc3n2Cc2ccc(C(=O)NO)cc2)C1 [Tubastatin A]
Described as above. An outline of the steps:
as §1
With PYGB (UniProt P11216), the log2 fold change was -0.003.
Still for that read-out and setting: then PLCB3 (UniProt Q01970), with -0.027.
POLR2M (UniProt P0CAP2): the log2 fold change is 0.005.
In the case of PEX16 isoform 2 (UniProt Q9Y5Y5), the log2 fold change is 0.021.
As for PTPA (UniProt A6PVN8), the log2 fold change was 0.131.
As for PARN (UniProt O95453), the log2 fold change is -0.017.
Still for that read-out and setting: then PKM (UniProt P14618), with -0.004.
The same measure, in the same setting: then PRIM1 (UniProt P49642), with 0.042; and PCK2 (UniProt Q16822), with -0.139; and POLR2G (UniProt P62487), with -0.045.
On the same count and under the same terms, then PTDSS1 (UniProt P48651), with 0.048; and PHKA2 (UniProt P46019), with -0.021; and PISD (UniProt Q9UG56), with 0.019.
Regarding PIP4P1 isoform 2 (UniProt Q86T03), the log2 fold change is -0.005.
On to PGGT1B (UniProt P53609), for which the log2 fold change was -0.047.
As for PCLAF (UniProt Q15004), the log2 fold change was 0.08.
Still for that read-out and setting: then POLR3K (UniProt Q9Y2Y1), with 0.044; and POLR2K (UniProt P53803), with -0.031.
For the target PCBP1 (UniProt Q15365), the log2 fold change was 0.013.
Same read-out and setting: then PCNT (UniProt O95613), with -0.069.
As to PTGR2 (UniProt Q8N8N7), the log2 fold change is 0.046.
Consider PLIN2 (UniProt Q99541), for which the log2 fold change is 0.015.
Still for that read-out and setting: then PDCD6 (UniProt O75340), with 0.001.
Take PYGL (UniProt P06737): the log2 fold change was -0.007.
For the target POTEI (UniProt P0CG38), the log2 fold change was -0.012.
Still for that read-out and setting: the figure for POLR1A (UniProt O95602) is 0.148; for POMP (UniProt Q9Y244) it is -0.067.
Still for that read-out and setting: then PPP2R5E (UniProt Q16537), with 0.005; and PSMA3 (UniProt P25788), with -0.006.
With PRPF3 (UniProt O43395), the log2 fold change was 0.07.
On the same count and under the same terms, the figure for PNPLA8 (UniProt Q9NP80) is -0.009.
Still for that read-out and setting: then PRMT3 (UniProt O60678), with -0.017; and PRIM2 (UniProt P49643), with 0.024.
On to PFAS (UniProt O15067), for which the log2 fold change is 0.046.
As to PARL (UniProt Q9H300), the log2 fold change was -0.053.
Turning to PDPK1 (UniProt O15530), the log2 fold change was 0.023.
PTPA (UniProt Q15257): the log2 fold change was -0.029.

Compound in the next experiment: CNC(=O)C1=CC=CC=C1NC2=NC(=NC=C2Cl)NC3=C(C=C(C=C3)N4CCOCC4)OC
The experiment is described as above. An outline of the steps: as §1
For PYGB (UniProt P11216), the log2 fold change is -0.391 (active).
PLCB3 (UniProt Q01970): the log2 fold change is 0.023.
For POLR2M (UniProt P0CAP2), the log2 fold change is -0.015.
On the same count and under the same terms, then PEX16 isoform 2 (UniProt Q9Y5Y5), with -0.053.
Same read-out and setting: the figure for PTPA (UniProt A6PVN8) is -0.133; for PARN (UniProt O95453) it is 0.02.
For the target PKM (UniProt P14618), the log2 fold change is -0.028.
In the case of PRIM1 (UniProt P49642), the log2 fold change is 0.116.
Regarding PCK2 (UniProt Q16822), the log2 fold change was -0.006.
Consider POLR2G (UniProt P62487), for which the log2 fold change was 0.003.
On to PTDSS1 (UniProt P48651), for which the log2 fold change is -0.065.
Take PHKA2 (UniProt P46019): the log2 fold change is 0.135.
On the same count and under the same terms, the figure for PISD (UniProt Q9UG56) is 0.026; for PIP4P1 isoform 2 (UniProt Q86T03) it is 0; for PGGT1B (UniProt P53609) it is -0.025.
In the case of PCLAF (UniProt Q15004), the log2 fold change is -0.094.
On to POLR3K (UniProt Q9Y2Y1), for which the log2 fold change is -0.035.
For the target POLR2K (UniProt P53803), the log2 fold change was -0.057.
Same read-out and setting: then PCBP1 (UniProt Q15365), with -0.015.
PCNT (UniProt O95613): the log2 fold change was -0.098.
As for PTGR2 (UniProt Q8N8N7), the log2 fold change is -0.052.
Consider PLIN2 (UniProt Q99541), for which the log2 fold change is 0.026.
Regarding PDCD6 (UniProt O75340), the log2 fold change was 0.026.
Take PYGL (UniProt P06737): the log2 fold change was -0.185.
Still for that read-out and setting: the figure for POTEI (UniProt P0CG38) is -0.02.
Same read-out and setting: the figure for POLR1A (UniProt O95602) is -0.138; for POMP (UniProt Q9Y244) it is -0.035; for PPP2R5E (UniProt Q16537) it is 0.083.
Same read-out and setting: the figure for PSMA3 (UniProt P25788) is 0.014; for PRPF3 (UniProt O43395) it is -0.021; for PNPLA8 (UniProt Q9NP80) it is -0.021.
On to PRMT3 (UniProt O60678), for which the log2 fold change was 0.058.
Turning to PRIM2 (UniProt P49643), the log2 fold change is 0.009.
On to PFAS (UniProt O15067), for which the log2 fold change was -0.324 (active).
Same read-out and setting: then PARL (UniProt Q9H300), with 0.025.
On the same count and under the same terms, the figure for PDPK1 (UniProt O15530) is -0.064.
Take PTPA (UniProt Q15257): the log2 fold change is -0.036.

Values taken from the supplement of paper PMC10849652.
